Reference: PubChem BioAssay (NCI)
The panel holds about 83,000 compounds, 20% with a hit somewhere; the sample as a whole holds those more often.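 Interpretation: 100, growth as untreated; towards 0, rising growth inhibition; 0, no net growth; 0 to -100, cell death. Compounds scoring below 10 were considered active.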 A number with no mark means an inactive call. Calls of active or inactive are those of the source.

Experiments:
Test in all cases: NCI-60 one-dose screen, 48 h (100 = growth as untreated, 0 = no growth, -100 = all killed)
Settings in all cases: 10 µM unless noted
NCI-H23 lung = test system: NCI-H23 lung
NCI-H226 lung = test system: NCI-H226 lung
NCI-H322M lung = test system: NCI-H322M lung
HOP-62 NSCLC = test system: HOP-62 NSCLC
NCI-H460 lung = test system: NCI-H460 lung
HOP-92 NSCLC = test system: HOP-92 NSCLC
NCI-H522 lung = test system: NCI-H522 lung
A549/ATCC NSCLC = test system: A549/ATCC NSCLC
786-0 renal = test system: 786-0 renal
COLO 205 colon = test system: COLO 205 colon

| SMILES | growth (NCI-H23 lung) | growth (NCI-H226 lung) | growth (NCI-H322M lung) | growth (HOP-62 NSCLC) | growth (NCI-H460 lung) | growth (HOP-92 NSCLC) | growth (NCI-H522 lung) | growth (A549/ATCC NSCLC) | growth (786-0 renal) | growth (COLO 205 colon) |
| --- | --- | --- | --- | --- | --- | --- | --- | --- | --- | --- |
| COc1c(C(=O)Nc2ccc(C)c(Br)c2)ccc2ccccc12 | 90.6% | 103% | 104% | 99.8% | 102% | 105% | 85% | 87.9% | 96.5% | 101% |
| COc1ccc(F)cc1/C=C/C(=O)/C=C(/C=C/c1cc(F)ccc1OC)OB(F)F | 35.2% | 97.9% | 103% | 86.1% | 75.2% | 56.1% | -20.7% (active) | 71.7% | 19.4% | 10.8% |
| NC(Cc1ccc(O)c([N+](=O)[O-])c1)C(=O)O (stereo not given) | 98.5% | 101% | 107% | 105% | 113% | 67.4% | 94.7% | 100% | 99.2% | 122% |
| C=CCN=c1sc2c(n1NC(=O)c1cc3ccc1CCc1ccc(cc1)CC3)C(=O)c1ccccc1C2=O | -34.1% (active) | 48.5% | 67.8% | 19.5% | 12.7% | 21.5% | -20.2% (active) | 23.3% | -21.8% (active) | 19.2% |
| Nc1cnc(C(=O)NNc2nc3cc(F)ccc3n3cccc23)cn1 | 44% | 49.5% | 26.3% | 33% | 7.9% (active) | 64.2% | 16.7% | 38.8% | 37.7% | 9.48% (active) |
| O=C(Nn1c2c(sc1=NC1CC1)C(=O)c1ccccc1C2=O)c1cc2ccc1CCc1ccc(cc1)CC2 | 9.63% (active) | 64.9% | 96% | 54.1% | 53.9% | 95.5% | 37.3% | 67.7% | 68.6% | 96.3% |
| CSc1nc2ncc([N+](=O)[O-])c(=O)n2[nH]1 | 104% | 97% | 110% | 98.8% | 103% | 52.4% | 93.8% | 101% | 108% | 119% |
| COc1ccc(Cc2cnc(NC(=O)c3cc(C)oc3C)s2)cc1 | 59.5% | 70.7% | 51.9% | 53% | 16.6% | 49.9% | 14.4% | 38.1% | 43.4% | 42.9% |
| C/C(Cc1ccc(Cl)cc1)=C(\c1ccc(O)cc1)c1ccc(Cl)cc1 | 85.2% | 93.3% | 83.3% | 110% | 91.5% | 83.1% | 84.1% | 94.8% | 89.5% | 109% |
| CCOC(=O)c1c(C(=O)c2cn(C)c3ccc(Br)cc23)c(-c2cn(C)c3ccc(Br)cc23)n(NC(=O)OC(C)(C)C)c1C | 86.5% [100 µM] | 89.7% [100 µM] | 89.5% [100 µM] | 56.1% [100 µM] | 80.5% [100 µM] | 4.73% [100 µM] (active) | 89.6% [100 µM] | 74% [100 µM] | 32% [100 µM] | 98.5% [100 µM] |
| CCN(CC)Cc1cc(C=C2C(=O)NC(=S)NC2=O)cc(OC)c1O | 98.1% | 107% | 103% | 106% | 104% | 104% | 104% | 109% | 104% | 117% |
| O=S(=O)(NCCNc1nccc(-c2c(-c3ccc(F)c(O)c3)nc3occn23)n1)c1ccc(Cl)cc1 | 80.3% | 102% | 97.1% | 101% | 76.7% | 70.4% | 76.6% | 77.9% | 109% | 67.7% |
| Nc1ncc(-c2ccc3ncnc(Nc4cccc(Cl)c4)c3c2)cn1 | 58.9% | 51.3% | 4.75% (active) | 37.8% | 54.8% | 11.8% | 3.25% (active) | 35.1% | 40.8% | 51.2% |
| O=C(Nc1ccccc1)Nc1ncnc2c1ncn2-c1ccc(Cl)cc1 | 88.5% | 65% | 79.3% | 75.4% | 46.3% | 97.3% | 85.4% | 83.7% | 46.9% | 86.8% |
| COC1=CC(c2ccc[nH]2)=N/C1=C\c1[nH]c(C)c(C)c1CCC(=O)OCc1ccccc1 | -9.49% (active) | -2.19% (active) | 54.5% | -3% (active) | 18.6% | -27.8% (active) | -38.7% (active) | 10.1% | -38.8% (active) | -64.8% (active) |
| Cc1ccc(C(=O)c2ccc(CC(=O)N/N=C/c3ccccc3O)n2C)cc1 | 82.9% | 97% | 78.9% | 76% | 76.6% | 98.6% | 75.2% | 86.1% | 96.8% | 101% |
| CCOC(=O)c1ccc2c(c1)nc(-c1ccccc1)n2C1CCCCC1 | 90.3% | 120% | 83.1% | 65% | 107% | 91.7% | 73.6% | 68.3% | 88.5% | 76.3% |
| Cc1cc(N2CCCCC2)cc(C)c1-c1csc(NC(=O)c2ccncc2)n1 | 45.1% | 60.6% | 78.2% | 62.5% | 66.9% | 53.8% | 44.1% | 49.1% | 77.5% | 60.6% |
| CCC(C(=O)[C@@H](C)[C@@H](O)[C@H](C)[C@@H]1O[C@@H]([C@@H](CC)C(=O)ONC(=O)c2ccccc2)CC[C@@H]1C)[C@H]1O[C@]2(C=CC(=O)[C@]3(CC[C@@](C)([C@H]4CC[C@](O)(CC)[C@H](C)O4)O3)O2)[C@H](C)C[C@@H]1C (stereo not given in full) | -49.7% (active) | 42% | 37.4% | 26.5% | -57.8% (active) | -62.2% (active) | -25.9% (active) | -19.6% (active) | 9.1% (active) | -26% (active) |
| COc1ccc(-c2cc(-c3ccc(Cl)cc3)c(C#N)c(=O)n2Cc2ccc(C(=O)Nc3ccccc3N)cc2)cc1 | 77.2% | 81.2% | 89.3% | 71.6% | 94.6% | 54.1% | 53.9% | 109% | 90.3% | 95.8% |
| COc1cc2c(cc1OC)C(C)N(S(N)(=O)=O)CC2 (stereo not given) | 87.1% | 78.8% | 105% | 80.2% | 111% | 98.6% | 98.4% | 101% | 89.3% | 111% |
| NS(=O)(=O)c1ccccc1NC(=O)Nc1nc2ccccc2s1 | 90.8% | 91.5% | 98% | 96.1% | 103% | 99.1% | 91.9% | 101% | 98% | 109% |
| C=C1C(=O)O[C@H]2[C@H]1CC/C(Cn1cc(-c3ccccc3)nn1)=C\CC[C@@]1(C)O[C@@H]21 | -23.6% (active) | -25.8% (active) | 89.2% | 79.3% | 51.8% | -69.9% (active) | -62% (active) | 33.8% | -78% (active) | -65.3% (active) |
| N=C(N)c1ccc(-c2ccc(-c3ccc(Cl)cc3Cl)s2)cc1 | 56.5% | 77.9% | 13.9% | 34.1% | -66.3% (active) | 75.2% | -28.6% (active) | -30.2% (active) | -18% (active) | -31.6% (active) |
| O=C1/C(=C/c2cccc(F)c2)CN(C(=O)C(Cl)Cl)C/C1=C\c1cccc(F)c1 | -75.3% (active) | 0.29% (active) | -44.1% (active) | -25.8% (active) | -63% (active) | -58% (active) | -80.3% (active) | -28.7% (active) | -77% (active) | -60% (active) |
| COc1ccc(OC)c(-c2nc(SCC(=O)c3ccc(C#N)cc3)[nH]c(=O)c2C#N)c1 | 98.1% | 101% | 105% | 99.7% | 112% | 99% | 90.4% | 103% | 101% | 86.9% |
| C#CCOc1cccc(Nc2ncnc3cc(NC(=O)C=C)ccc23)c1 | 30.3% | 62.3% | 50.3% | 40.4% | 16.1% | 12.3% | -17.5% (active) | 29.7% | 7.49% (active) | 17.3% |
